Reference: PubChem BioAssay AID1053180 (Broad Institute, 2014)
About 20 (0.2%) of roughly 9,600 compounds were called active.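 Rule for the calls: active = highest normalized replicate activity of 15 or more, or at least half the replicates reach 15 or more; inactive = neither condition met.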 What follows is part of a selection rich in actives, with near analogues and random picks from the rest.

Assay: Pax4 mRNA upregulation in alpha cells – RT-PCR, mouse alpha TC1 cells, single point, primary screen (AID 1053180);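 note: Pax4 Ct normalized to GAPDH with activation seen as lower delta delta Ct; plate controls were plate neutral control wells for no effect and Pax4 plasmid positive control for full effect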
Conditions: Pax4 mRNA qPCR, 6 days, at 10 µM, active compounds read high, 100% = Pax4 plasmid added at qPCR

Structure (SMILES)	activation
C[C@@H]1CCCCO[C@H](CN(C)C(=O)Nc2ccc3c(c2)OCO3)[C@H](C)CN([C@H](C)CO)C(=O)c2cc(NS(=O)(=O)c3ccc(F)cc3)ccc2O1	0.0035% (inactive)
CO[C@@H](CN(C)C(=O)c1ccc2c(c1)OCO2)[C@@H](C)CN([C@H](C)CO)S(=O)(=O)c1ccc(Cl)cc1	0.019% (inactive)
Cc1noc(C)c1S(=O)(=O)Nc1ccc2c(c1)C(=O)N([C@H](C)CO)C[C@H](C)[C@H](CN(C)Cc1ccc(C(=O)O)cc1)OCCCC[C@H](C)O2	-0.0005% (inactive)
CC(C)(O)C#Cc1ccc([C@H]2[C@H]3CN(S(C)(=O)=O)CCCCN3[C@H]2CO)cc1	0.0005% (inactive)
O=C(C[C@@H]1CC[C@H]2[C@@H](COC[C@H](O)CN2S(=O)(=O)c2cccc(F)c2)O1)NCc1ccncn1	0.011% (inactive)
CCS(=O)(=O)N1Cc2cc(C(=O)NCCOC)nc(-c3cccc(-c4ccncc4)c3)c2[C@H]1CCO	0% (inactive)
O=C(C[C@H]1C[C@@H]2c3cc(NC(=O)NC4CCCC4)ccc3O[C@@H]2[C@@H](CO)O1)NCc1ccccc1F	0.0035% (inactive)
C[C@@H](NC(=O)C[C@H]1CC[C@@H]2[C@@H](COc3ccc(NC(=O)C4CCOCC4)cc3C(=O)N2C)O1)c1ccccc1	0.0015% (inactive)
COc1ccc(S(=O)(=O)Nc2ccc3c(c2)CC(=O)N([C@H](C)CO)C[C@H](C)[C@H](CN(C)Cc2ccc(C(=O)Nc4ccccc4N)cc2)O3)cc1	15.1% (active)
Cc1noc(C)c1S(=O)(=O)N(C)C[C@@H]1Oc2c(NC(=O)c3ccc(-c4nccs4)cc3)cccc2C(=O)N([C@@H](C)CO)C[C@H]1C	-0.0005% (inactive)
N#C[C@@H]1N[C@@H](CO)[C@@H]1c1ccc(C#CC2CCCCC2)cc1	0.001% (inactive)
C[C@@H]1CN([C@@H](C)CO)C(=O)CCCn2nncc2CO[C@H]1CN(C)C(=O)c1cc(-c2ccccc2)on1	0.0055% (inactive)
O=C1Nc2ccccc2OCc2cn(nn2)CC[C@H]1Cc1ccc(-c2ccccc2)cc1	0.059% (inactive)
N#Cc1cccc(-c2ccc(C3[C@@H]4CNC[C@H]3N4)cc2)c1 (stereo not given in full)	0.0045% (inactive)
CN(C)C(=O)c1ccc(-c2ccc([C@@H]3[C@@H](CO)N4C(=O)CN(C(=O)CC5CC5)C[C@H]34)cc2)cc1	0.005% (inactive)
C/C=C/c1ccc([C@H]2[C@@H](CO)N3C(=O)CN(Cc4ccc(F)cc4)C[C@@H]23)cc1	86.9% (active)
C[C@H](NC(=O)C[C@@H]1C=C[C@H](NC(=O)c2cccnc2)[C@@H](CO)O1)c1ccccc1	0.001% (inactive)
O=C(c1cccc(F)c1)N1CC(=O)N2[C@@H](CO)[C@H](c3ccc(C4=CCCCC4)cc3)[C@@H]2C1	0.025% (inactive)
C[C@H]1CN([C@@H](C)CO)C(=O)Cc2cc(NS(=O)(=O)c3ccc(Cl)cc3)ccc2O[C@H]1CN(C)C(=O)Nc1ccc(C(F)(F)F)cc1	-0.003% (inactive)
C[C@H]1CN([C@@H](C)CO)C(=O)c2ccccc2-c2ccccc2CO[C@H]1CN(C)Cc1ccc2c(c1)OCCN2C	0.073% (inactive)
CN1C(=O)c2cc(NC(=O)C3CCOCC3)ccc2OC[C@@H]2O[C@H](CC(=O)NCCc3ccncc3)CC[C@H]21	0.0015% (inactive)
COc1cccc(-c2cccc(-c3nc(C(=O)O)cc4c3[C@@H](CCO)N(S(=O)C(C)(C)C)C4)c2)c1 (stereo not given in full)	0% (inactive)

Structure (SMILES)	activation
C[C@@H]1CCCCO[C@H](CN(C)C(=O)c2ccncc2)[C@H](C)CN([C@H](C)CO)C(=O)c2cc(NS(=O)(=O)c3cccs3)ccc2O1	0.001% (inactive)
CO[C@H](CN(C)Cc1ccc2c(c1)OCO2)[C@H](C)CN(C(=O)Nc1ccc(F)cc1)[C@H](C)CO	0.0005% (inactive)
O=C(C[C@H]1CC[C@@H]2[C@H](COC[C@H](O)CN2Cc2ccc3c(c2)OCO3)O1)N1CCCCC1	0.002% (inactive)
COc1cccc(C#Cc2ccc([C@H]3[C@H](CO)N4C(=O)CN(C(=O)Cc5cccnc5)C[C@@H]34)cc2)c1	0% (inactive)
O=C(C[C@@H]1C[C@@H]2c3cc(NC(=O)c4ccc5c(c4)OCO5)ccc3O[C@@H]2[C@H](CO)O1)NCCN1CCCCC1	-0.001% (inactive)
C[C@@H]1CN([C@@H](C)CO)C(=O)Cc2cc(NC(=O)C3CCCCC3)ccc2O[C@@H]1CN(C)Cc1ccc(Cl)c(Cl)c1	46.5% (active)
O=C(C1CCOCC1)N1CC(=O)N2[C@H](C1)[C@@H](c1ccc(-c3cccnc3)cc1)[C@@H]2CO	0% (inactive)
CC(C)CN(C[C@H]1N[C@H](CO)[C@@H]1c1ccccc1)C(=O)C1CCCCC1	0% (inactive)
CN(C)C(=O)c1ccc(-c2ccc([C@H]3[C@H](C#N)N(C(=O)C4CC4)[C@H]3CO)cc2)cc1	0.0005% (inactive)
O=C(c1ccccc1)N1CC(=O)N2[C@H](CO)[C@H](c3ccc(-c4ccccc4)cc3)[C@@H]2C1	0.0005% (inactive)
COc1ccc(C[C@@H]2CCn3cc(nn3)COC[C@H](C)NC2=O)cc1	0.0005% (inactive)
CC(C)[C@@H]1CCc2cnnn2COC[C@H](Cc2ccccc2)NC1=O	-0.0175% (inactive)
CC(C)NC(=O)Nc1ccc2c(c1)C(=O)N([C@H](C)CO)C[C@H](C)[C@@H](CN(C)C(=O)C1CCCCC1)OCCCC[C@H](C)O2	-0.0015% (inactive)
C[C@@H]1CN([C@H](C)CO)C(=O)Cc2cc(NS(=O)(=O)c3ccc(Cl)cc3)ccc2O[C@@H]1CN(C)C(=O)Nc1ccc(C(F)(F)F)cc1	0.005% (inactive)
CO[C@H]1CC[C@@H]2CCOc3ccc(C#N)cc3C(=O)N(C)[C@H](C)C(=O)N(C)C[C@@H]1O2	0.001% (inactive)
COc1ccc2c3c([nH]c2c1)[C@H](CO)N(C(=O)Nc1ccc(F)cc1)CC31CN(S(=O)(=O)c2ccc(C)cc2)C1	0.006% (inactive)
CNC[C@H]1Oc2cc(C#Cc3ccccc3OC)ccc2S(=O)(=O)N([C@H](C)CO)C[C@@H]1C	0.402% (inactive)
COCCN(C[C@H]1N[C@H](CO)[C@@H]1c1ccccc1)C(=O)NC1CCCC1	0.002% (inactive)
COc1ccc(S(=O)(=O)N(C)C[C@@H]2Oc3c(NC(=O)c4nc5ccccc5s4)cccc3C(=O)N([C@@H](C)CO)C[C@@H]2C)cc1	-0.002% (inactive)
O=S(=O)(c1ccc(F)cc1)N1CCCCN2[C@H](CO)[C@H](c3ccc(-c4cncnc4)cc3)[C@H]2C1	0.001% (inactive)
CO[C@@H]1CC[C@@H]2CCOc3c(C#N)cccc3C(=O)N(C)CCCC(=O)N(C)C[C@H]1O2	0% (inactive)
COc1ccc2c3c([nH]c2c1)[C@H](CO)N(Cc1ccccc1F)CC31CN(CC2CC2)C1	0.011% (inactive)

Structure (SMILES)	activation
CC[C@H]1C/C=C\C[C@@H](c2ccccc2)NC(=O)CCC(=O)N1	-0.01% (inactive)
COCC(=O)N1CC(=O)N2[C@H](CO)[C@H](c3ccc(-c4ccccc4F)cc3)[C@@H]2C1	0% (inactive)
CC(C)[C@H]1COCn2nncc2CC[C@H](C)C(=O)N1	0.0005% (inactive)
O=C(CN1CCOCC1)N1CC[C@@H]2[C@@H](CO)Nc3ccc(-c4ccccc4F)cc3[C@@H]21	0.001% (inactive)
Cc1ccccc1S(=O)(=O)N1C[C@@H]2N[C@H](C1)C2c1ccc(/C=C/c2ccccc2)cc1 (stereo not given in full)	0.183% (inactive)
COc1ccc(NC(=O)N[C@H]2CC[C@@H](CCNC(=O)CN3CCOCC3)O[C@H]2CO)cc1	0.002% (inactive)
O=C(NC1CCCC1)[C@@H]1[C@@H](CO)[C@@H]2Cn3c(ccc(C4=CCCCC4)c3=O)[C@H]1N2CC1CC1	0% (inactive)
CCN1CC(=O)N2[C@@H](CO)[C@H](c3ccc(Br)cc3)[C@@H]2C1	0% (inactive)
COc1ccc(S(=O)(=O)Nc2ccc3c(c2)CC(=O)N([C@H](C)CO)C[C@@H](C)[C@@H](CN(C)Cc2ccc(C(=O)Nc4ccccc4N)cc2)O3)cc1	0.03% (inactive)
COc1cccc(S(=O)(=O)N[C@H]2CC[C@@H](CC(=O)NC3Cc4ccccc4C3)O[C@@H]2CO)c1	0.0015% (inactive)
C[C@@H]1CCCCO[C@@H](CN(C)CC2CCCCC2)[C@H](C)CN([C@H](C)CO)C(=O)c2cc(NS(C)(=O)=O)ccc2O1	-0.001% (inactive)
CN1c2ccc(-c3ccccc3)cc2[C@@H]2[C@@H](CCN2C(=O)NC2CCCCC2)[C@H]1CO	0.001% (inactive)
COCCNC(=O)C[C@H]1C[C@@H]2c3cc(NC(=O)CN(C)C)ccc3O[C@@H]2[C@@H](CO)O1	0.003% (inactive)
O=C(CN1CCOCC1)N[C@@H]1CC[C@@H](CCn2cc(C3CC3)nn2)O[C@@H]1CO	0.0035% (inactive)
c1cc(-c2ccc(C3[C@@H]4CN(Cc5nccs5)C[C@H]3N4)cc2)ccn1 (stereo not given in full)	0.0255% (inactive)
C[C@H]1CNC(=O)[C@H](Cc2ccc(C(F)(F)F)cc2)CCn2nncc2COC1	2.47% (inactive)
N#C[C@H]1[C@@H](c2ccccc2-c2cccc(F)c2)[C@H](CO)N1C(=O)CN1CCOCC1	0.006% (inactive)
CN1CCN(C(=O)C[C@H]2C[C@H]3c4cc(NS(C)(=O)=O)ccc4O[C@H]3[C@H](CO)O2)CC1	0% (inactive)
O=C(Nc1ccccc1)N1CC(=O)N2[C@@H](CO)[C@H](c3ccc(C#CC4CCCCC4)cc3)[C@@H]2C1	0% (inactive)
COCC(=O)Nc1ccc2c(c1)OC[C@H](C)N(C)C[C@H](C)[C@H](OC)CN(C)C2=O	0% (inactive)
COc1ccc(S(=O)(=O)N2C[C@H](O)COC[C@@H]3O[C@@H](CC(=O)N[C@H]4CCN(Cc5ccccc5)C4)CC[C@H]32)cc1	-0.0135% (inactive)
